From PubChem BioAssay AID624287 (National Center for Advancing Translational Sciences (NCATS), 2012)
Out of some 340,000 compounds screened, about 420 (0.12%) were called active. About 10% were inconclusive and are not listed. The sample holds actives, similar compounds and a random draw of the others, so the mix is not that of the screen. A number with no mark means an inactive call. Calls come from the whole dose curve; as a rule, active = well fitted activation curve with a large enough effect; inconclusive = small, poorly fitted or top-dose-only effect, or another doubt; inactive = no such curve, though single readings can be large or run the other way; cell line not stated here.

Assay: qHTS for Agonist of gsp, the Etiologic Mutation Responsible for Fibrous Dysplasia/McCune-Albright Syndrome: qHTS; note: nearly all actives have a fitted effect of over 60% in size;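 for activation (cAMP increase): phosphodiesterase inhibitor Ro 20-1724 added with compounds to block cAMP breakdown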
Conditions: gsp mutant cells, cAMP HTRF, 30 min; series mostly up to 76.9 µM; activation (cAMP increase): at the top concentration
Source text: McCune-Albright syndrome (MAS) is a rare disease caused by somatic mutations in Gsgsp), a widely expressed protein central in signal transduction from G-coupled protein receptors (GPCRs). The disease symptoms are diverse, owing to the fact that the patients are mosaics with varying degrees of tissue involvement. Greater than 90% of the mutations in Gs in MAS occur at the R201 position and are equally divided between R201H and R201C. The R201 residue is central in the intrinsic GTPase activity of Gs and the H and C mutations lead to loss of, or impairment of, the GTPase activity. The intrinsic GTPase activity is necessary to terminate the interaction between Gs and adenylate cyclase, and to terminate the cAMP-mediated signaling of the given GPCR pathway. Thus, these activating mutations lead to ligand-independent activation of GPCR pathways. The tissue phenotype is determined by the role of Gs in the function of a given cell, and excess Gs/cAMP signaling in that cell. For example, pituitary somatotrophs overproduce growth hormone in a growth hormone releasing hormone-independent fashion, and gigantism/acromegaly ensues. Skeletal stem cells in the bone marrow behave as if they are under constant parathyroid hormone stimulation and fail to differentiate into osteoblasts and osteocytes, and proliferate as immature osteogenic cells and lead to the marrow fibrosis of fibrous dysplasia of bone. The goal of this project is to identify molecules with stimulatory activity at gsp mutations that will not only allow for in-depth study of the underlying molecular and cellular pathophysiology, but also serve as compounds from which drugs to treat FD/MAS can be developed NIH Chemical Genomics Center [NCGC] NIH Molecular Libraries Probe Centers Network [MLPCN] MLPCN Grant: IRP-FT-DE-2011-01 Assay Submitter (PI): Michael Collins, NIDCR
1.#Seed 2000 cells/well in 6 ul DMEM 10% FBS, 1% Pen/Strep, 0.5 mg/ml G418 2.#Incubate 16-24 hr at 37C, 5% CO2, 95% humidity 3.#Aspirate leaving 1 ul residual volume 4.#Dispense 5 ul/well DPBS + 1 mM CaCl2, 0.5 mM MgCl2, 0.05% BSA, 0.005% Tween 20 5.#Aspirate leaving 2 ul residual volume 6.#Dispense 23 nl/well compounds in DMSO 7.#Dispense 1 ul/well 300 uM Ro-20174 in DMEM 10% FBS 8.#Incubate 30 min at 37C, 5% CO2, 95% humidity 9.#Dispense 1.5 ul/well HTRF reagent: cAMP-d2 in lysis buffer 10.#Dispense 1.5 ul/well HTRF reagent: anti-cAMP antibody-K in lysis buffer 11.#Incubate 30 min at room temperature 12.#Detect HTRF signal using EnVision plate reader
Potency is the fitted concentration of half-maximal effect.

Compound | activation (cAMP increase) | Potency
O=C(OCc1ccccc1)N1CCC2CC1c1cc(N3CCN(S(=O)(=O)c4cc(Cl)cc(Cl)c4)CC3)ccc12 (configuration not stated) | -22.3% | 
Cn1c(=O)c2c(ncn2CC(=O)N/N=C/c2cn[nH]c2-c2ccc(F)cc2)n(C)c1=O | 54.2% [at 15.4 µM] | 
Cc1cc(C)nc(N/N=C/c2ccc([N+](=O)[O-])o2)n1 | 45% | 
CC(Sc1cccc[n+]1[O-])C(=O)Nc1cccc(S(=O)(=O)N2CCOCC2)c1 (configuration not stated) | 27.2% [at 15.4 µM] | 
CC(OC(=O)c1cccnc1Cl)C(=O)NC1CCCCC1 (configuration not stated) | -7.18% | 
O=C1CCC(=O)N1CCC(=O)N(C(=O)NC1CCCCC1)C1CCCCC1 | 9.55% | 
O=C(CCc1ccc(O)cc1)NN=Cc1cc(Br)ccc1O | -4.34% | 
CC(C)N=C1CCCC1C(=S)SSC(=S)C1CCCC1=NC(C)C (configuration not stated) | -39.5% | 
Cc1ccc(S(=O)(=O)N2C[C@H]3n4c(=O)ccc(=O)n4C[C@H](OC(=O)NC4CCCC4)[C@@]3(O)C2)cc1 | 14.3% | 
COC(=O)C[C@H]1C[C@@H]2c3cc(N(C)C)ccc3O[C@@H]2[C@H](CO)O1 | -18.9% | 
CC1=C(C(=O)N(C)C)CC(CC(=O)NCCN2CCOCC2)C(=O)N1Cc1ccccc1 (configuration not stated) | -32.8% | 
Cc1ccc(Cc2c(-c3ccc(C)cc3)nc3c4ccccc4ccn23)cc1 | -39.7% | 
CCc1ccccc1OCC(=O)Nc1nnc(C2CC2)s1 | -18.6% | 
O=C(Cc1ccc([N+](=O)[O-])cc1)NCCS(=O)(=O)N1CCN(c2ccccc2)CC1 | -24.3% | 
CCOc1ncccc1C(=O)Nc1ccc2c(c1)OCCO2 | 13.9% | 
C=CCn1c(SCC(=O)CC(=O)OCC)nc2cc(C(=O)N3CCC(C(N)=O)CC3)ccc2c1=O | 4.18% [at 15.4 µM] | 
O=C(c1ncn2c1c(=O)[nH]c1ccccc12)N1CCc2ccccc2C1 | -20.5% | 
Cc1cccc(C(=O)NC2CCN(CC(=O)Nc3cccc(Cl)c3)CC2)c1 | -42.7% | 
CC(Sc1ccc(S(=O)(=O)N2CCN(C)CC2)cn1)C(=O)NC1CCCC(C)C1C (configuration not stated) | -21.5% | 
COc1ccc(C(=O)Nc2cccc(NC(=O)c3ccc(OC)cc3OC)n2)c(OC)c1 |  | 15.8 µM (active)
O=S(=O)(c1cccc(C(F)(F)F)c1)N1c2ccccc2-n2cccc2C1c1cccnc1 (configuration not stated) | -23.7% | 
COc1ccc(-c2ccc(CN3C(CC(C)C)C(=O)N(Cc4cn(CC5CCCCC5)nn4)CCS3(=O)=O)cc2)cn1 (configuration not stated) | -11.8% | 
COC(=O)C(C)Sc1ccc2nnc(-c3cccc(F)c3)n2n1 (configuration not stated) |  | 10 µM (active)
NC(=O)Cc1ccc2sc(-c3ccccc3)nc2c1 | -43.9% | 

Compound | activation (cAMP increase) | Potency
Cc1csc(SCC(=O)Nc2ccc(C)c(S(=O)(=O)N(C)C)c2)n1 | -20.6% | 
CC1(c2cccc(Br)c2)NC(=O)N(CC(=O)NCCC2=CCCCC2)C1=O (configuration not stated) | -35.7% | 
O=C(N=C1SC2CS(=O)(=O)CC2N1Cc1ccccc1)c1ccccc1 (configuration not stated) | -12.8% | 
Cc1nnc(SC(C)C(=O)c2c[nH]c3ccccc23)n1C1CC1 (configuration not stated) | 2.61% | 
CCCCCCNC(=O)O[C@H]1CN(C(=O)OC(C)C)N(C(=O)OC(C)C)[C@@H]2CN(S(=O)(=O)c3ccc(C)cc3)C[C@]12O | 0.103% | 
O=C1[C@H]2[C@@H](c3ccc(C(F)(F)F)cc3)N[C@]3(CCCN(Cc4ccc(Cl)cc4)C3=O)[C@H]2C(=O)N1Cc1ccccc1 | 1.18% | 
C=CCn1c2ccccc2c2nnc(SC(CC)C(=O)Nc3nc(C)c(C(=O)OCC)s3)nc21 (configuration not stated) | -52.6% | 
NC(=S)NN=Cc1ccc(OC(=O)COc2cc(Cl)c(Cl)cc2Cl)cn1 | -7.4% | 
Cc1ccc(-c2ccc(CN3C(C(C)C)C(=O)N(Cc4cn(CCC5OCCO5)nn4)CCS3(=O)=O)cc2)cc1 (configuration not stated) | -37.6% | 
COc1cccc2c1OCC(CN1CCN(C3CCCCC3)C(CCO)C1)=C2 (configuration not stated) |  | 7.94 µM (active)
Cc1ccc(C(=O)N[C@H](C(=O)N2CCN(c3ncccn3)CC2)C(C)C)cc1 | -12.3% | 
O=Nc1c(O)cc(O)c2ccccc12 | -21.6% | 
Cn1c(=O)c2c(SCC(=O)NCC3CCCO3)nc(CC(C)(C)C)nc2n(C)c1=O (configuration not stated) |  | 14.1 µM (active)
Cc1ccc([C@H]2N[C@]3(CCCN(CC4CCCCC4)C3=O)[C@H]3C(=O)N(Cc4ccccc4)C(=O)[C@@H]23)cc1 | 0.257% | 
OCCC1CN(Cc2ccc3nsnc3c2)CCN1C1CCCC1 (configuration not stated) | 49.4% | 
CCOC(=O)c1cc(-c2sc(NC(=O)c3ccccc3)nc2C)n(CCO)n1 | -34% | 
CCN1C(=O)[C@H]2[C@@H](c3ccccc3)N[C@]3(CCCN(Cc4ccc(C)cc4)C3=O)[C@H]2C1=O | 5.38% | 
CC(C)n1ncc2c(C(=O)N3CCN(Cc4cccs4)CC3)cc(C3CC3)nc21 | 7.9% | 
COc1ccc(C(=O)NC2=NCCS2)c(OC)c1 | -28.3% | 
C=CCn1c2ccccc2c2nnc(SCc3[nH]c(=O)[nH]c3C(=O)CCCCC(=O)OCC)nc21 |  | 2 µM (active)
CCCc1c(C)nc2scc(-c3ccc(Cl)cc3)n2c1=O | 4.2% | 
C=CCn1nc(C(=O)OCC)cc1-c1sc(NC(=O)c2ccccc2)nc1C | -3.53% | 
COc1cccc(OCC(=O)NCCS(=O)(=O)N2CCN(c3ccccc3)CC2)c1 | -6.99% | 
